Results with a measured potency or affinity are listed apart. Active and inactive are the calls of the source.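 The calls were made as follows: active = viability loss with half-max dose at or under ten times the top valid dose tested; inconclusive = flat 30 to 70% loss, or poor curve fit; inactive = flat within 30%, weak potency, or gain.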
Test: DRD BJ cell killing, Ras synthetic lethality – DRD BJ fibroblasts, HRASV12, dry powder, dose response (AID 493049)
Conditions: DRD engineered BJ fibroblasts (HRASV12) viability, Alamar Blue, 48 h; series mostly up to 45 µM
In the case of `COc1ccc(N(C(=O)[C@@H](C)Cl)C(C(=O)NCCc2ccccc2)c2cccs2)cc1Cl` (stereo partly specified), the outcome is reported as “inactive”. For `CCC(=O)N(c1ccc(OC)c(Cl)c1)C(C(=O)NCCc1ccccc1)c1cccs1` (stereo unspecified), the outcome was “inactive”. With `COc1ccc(N(C(=O)CSc2ncccn2)C(C(=O)NCCc2ccccc2)c2cccs2)cc1Cl` (stereo unspecified) the outcome was “inactive”. With `COCC(=O)N(c1ccc(OC)c(Cl)c1)C(C(=O)NCCc1ccccc1)c1cccs1` (stereo unspecified) the outcome was “inactive”. For `COc1ccc(N(C(=O)CO)C(C(=O)NCCc2ccccc2)c2cccs2)cc1Cl` (stereo unspecified), the outcome was “inactive”. In the case of `O=C(c1[nH]ncc1[N+](=O)[O-])N1CCN(C(c2ccccc2)c2ccccc2)CC1`, the outcome is reported as “inactive”.

— PubChem BioAssay AID493049 (Broad Institute, 2011)
